# The supplement of paper PMC4466140
# Experiments:
# Test in all cases: SPOT peptide array binding signal intensity (averaged, normalized) (arbitrary units (background-subtracted, floor 0; scale differs between SH3 domains)); higher = stronger binding of the SH3 domain to the peptide
# AgAbp1 = biological target: AgAbp1
# How it was run: (§1)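 Peptides were synthetic 15-mers on cellulose membranes, with every cysteine replaced by serine. They were incubated overnight at 4°C with GST-SH3 domains from four yeast species at 10 μg/ml in TBS-based blocking buffer. Binding signal, the replicate-averaged normalized and background-subtracted spot intensity, is in arbitrary units that differ between domains.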
# AgBbc1 = biological target: AgBbc1
# How it was run: as §1
# AgBem1-D1 = biological target: AgBem1-D1
# How it was run: as §1
# AgBzz1-D1 = biological target: AgBzz1-D1
# How it was run: as §1
# AgBzz1-D2 = biological target: AgBzz1-D2
# How it was run: as §1
# AgCyk3 = biological target: AgCyk3
# How it was run: as §1
# AgFus1 = biological target: AgFus1
# How it was run: as §1
# AgHof1 = biological target: AgHof1
# How it was run: as §1
# AgHse1 = biological target: AgHse1
# How it was run: as §1
# AgLsb1 = biological target: AgLsb1
# How it was run: as §1
# AgLsb4 = biological target: AgLsb4
# How it was run: as §1
# AgMyo5 = biological target: AgMyo5
# How it was run: as §1
# AgNbp2 = biological target: AgNbp2
# How it was run: as §1
# AgRvs167 = biological target: AgRvs167
# How it was run: as §1
# AgSho1 = biological target: AgSho1
# How it was run: as §1
# AgSla1-D1-D2 = biological target: AgSla1-D1-D2
# How it was run: as §1
# AgSla1-D3 = biological target: AgSla1-D3
# How it was run: as §1
# CaAbp1-D1 = biological target: CaAbp1-D1
# How it was run: as §1
# CaAbp1-D2 = biological target: CaAbp1-D2
# How it was run: as §1
# CaBbc1 = biological target: CaBbc1
# How it was run: as §1
# CaBem1-D1 = biological target: CaBem1-D1
# How it was run: as §1
# CaBzz1-D1 = biological target: CaBzz1-D1
# How it was run: as §1
# CaBzz1-D2 = biological target: CaBzz1-D2
# How it was run: as §1
# CaCyk3 = biological target: CaCyk3
# How it was run: as §1
# CaFus1 = biological target: CaFus1
# How it was run: as §1
# CaHof1 = biological target: CaHof1
# How it was run: as §1
# CaHse1 = biological target: CaHse1
# How it was run: as §1
# CaLsb1 = biological target: CaLsb1
# How it was run: as §1
# CaLsb4 = biological target: CaLsb4
# How it was run: as §1
# CaMyo5 = biological target: CaMyo5
# How it was run: as §1
# CaNbp2 = biological target: CaNbp2
# How it was run: as §1
# CaRvs167 = biological target: CaRvs167
# How it was run: as §1
# CaRvs167-3 = biological target: CaRvs167-3
# How it was run: as §1
# CaSho1 = biological target: CaSho1
# How it was run: as §1
# CaSla1-D1-D2 = biological target: CaSla1-D1-D2
# How it was run: as §1
# CaSla1-D3 = biological target: CaSla1-D3
# How it was run: as §1
# ScAbp1 = biological target: ScAbp1
# How it was run: as §1
# ScBbc1 = biological target: ScBbc1
# How it was run: as §1
# ScBem1-D1 = biological target: ScBem1-D1
# How it was run: as §1
# ScBzz1-D1 = biological target: ScBzz1-D1
# How it was run: as §1
# ScBzz1-D2 = biological target: ScBzz1-D2
# How it was run: as §1
# ScCyk3 = biological target: ScCyk3
# How it was run: as §1
# ScFus1 = biological target: ScFus1
# How it was run: as §1
# ScHof1 = biological target: ScHof1
# How it was run: as §1
# ScHse1 = biological target: ScHse1
# How it was run: as §1
# ScLsb1 = biological target: ScLsb1
# How it was run: as §1
# ScLsb2 = biological target: ScLsb2
# How it was run: as §1
# ScLsb3 = biological target: ScLsb3
# How it was run: as §1
# ScLsb4 = biological target: ScLsb4
# How it was run: as §1
# ScMyo3 = biological target: ScMyo3
# How it was run: as §1
# ScMyo5 = biological target: ScMyo5
# How it was run: as §1
# ScNbp2 = biological target: ScNbp2
# How it was run: as §1
# ScPex13 = biological target: ScPex13
# How it was run: as §1
# ScRvs167 = biological target: ScRvs167
# How it was run: as §1
# ScSho1 = biological target: ScSho1
# How it was run: as §1
# ScSla1-D1-D2 = biological target: ScSla1-D1-D2
# How it was run: as §1
# ScSla1-D3 = biological target: ScSla1-D3
# How it was run: as §1
# SpAbp1-D1 = biological target: SpAbp1-D1
# How it was run: as §1
# SpBbc1 = biological target: SpBbc1
# How it was run: as §1
# SpBzz1-D1 = biological target: SpBzz1-D1
# How it was run: as §1
# SpBzz1-D2 = biological target: SpBzz1-D2
# How it was run: as §1
# SpCyk3 = biological target: SpCyk3
# How it was run: as §1
# SpHof1 = biological target: SpHof1
# How it was run: as §1
# SpHof1-2 = biological target: SpHof1-2
# How it was run: as §1
# SpHof1-3 = biological target: SpHof1-3
# How it was run: as §1
# SpHse1 = biological target: SpHse1
# How it was run: as §1
# SpLsb1 = biological target: SpLsb1
# How it was run: as §1
# SpLsb4 = biological target: SpLsb4
# How it was run: as §1
# SpMyo1 = biological target: SpMyo1
# How it was run: as §1
# SpNbp2 = biological target: SpNbp2
# How it was run: as §1
# SpPex13 = biological target: SpPex13
# How it was run: as §1
# SpRvs167 = biological target: SpRvs167
# How it was run: as §1
# SpSla1-D1-D2 = biological target: SpSla1-D1-D2
# How it was run: as §1
# SpSla1-D3 = biological target: SpSla1-D3
# How it was run: as §1
binder,measurement,setting,value
NSMRPPLLIPAATTK,SPOT peptide array binding signal intensity,AgAbp1,0.5
same,SPOT peptide array binding signal intensity,AgBbc1,13.5
same,SPOT peptide array binding signal intensity,AgBem1-D1,450
same,SPOT peptide array binding signal intensity,AgBzz1-D1,19
same,SPOT peptide array binding signal intensity,AgBzz1-D2,16.5
same,SPOT peptide array binding signal intensity,AgCyk3,1
same,SPOT peptide array binding signal intensity,AgFus1,384
same,SPOT peptide array binding signal intensity,AgHof1,20.5
same,SPOT peptide array binding signal intensity,AgHse1,210
same,SPOT peptide array binding signal intensity,AgLsb1,128
same,SPOT peptide array binding signal intensity,AgLsb4,12
same,SPOT peptide array binding signal intensity,AgMyo5,15
same,SPOT peptide array binding signal intensity,AgNbp2,114
same,SPOT peptide array binding signal intensity,AgRvs167,2.33
same,SPOT peptide array binding signal intensity,AgSho1,390
same,SPOT peptide array binding signal intensity,AgSla1-D1-D2,4
same,SPOT peptide array binding signal intensity,AgSla1-D3,1.75
same,SPOT peptide array binding signal intensity,CaAbp1-D1,63.5
same,SPOT peptide array binding signal intensity,CaAbp1-D2,121
same,SPOT peptide array binding signal intensity,CaBbc1,47.2
same,SPOT peptide array binding signal intensity,CaBem1-D1,378
same,SPOT peptide array binding signal intensity,CaBzz1-D1,190
same,SPOT peptide array binding signal intensity,CaBzz1-D2,111
same,SPOT peptide array binding signal intensity,CaCyk3,5.5
same,SPOT peptide array binding signal intensity,CaFus1,1550
same,SPOT peptide array binding signal intensity,CaHof1,0.5
same,SPOT peptide array binding signal intensity,CaHse1,103
same,SPOT peptide array binding signal intensity,CaLsb1,13.2
same,SPOT peptide array binding signal intensity,CaLsb4,516
same,SPOT peptide array binding signal intensity,CaMyo5,133
same,SPOT peptide array binding signal intensity,CaNbp2,291
same,SPOT peptide array binding signal intensity,CaRvs167,83.8
same,SPOT peptide array binding signal intensity,CaRvs167-3,3.75
same,SPOT peptide array binding signal intensity,CaSho1,1320
same,SPOT peptide array binding signal intensity,CaSla1-D1-D2,244
same,SPOT peptide array binding signal intensity,CaSla1-D3,317
same,SPOT peptide array binding signal intensity,ScAbp1,4
same,SPOT peptide array binding signal intensity,ScBbc1,1.5
same,SPOT peptide array binding signal intensity,ScBem1-D1,≤ 0
same,SPOT peptide array binding signal intensity,ScBzz1-D1,7.5
same,SPOT peptide array binding signal intensity,ScBzz1-D2,19.5
same,SPOT peptide array binding signal intensity,ScCyk3,6
same,SPOT peptide array binding signal intensity,ScFus1,508
same,SPOT peptide array binding signal intensity,ScHof1,≤ 0
same,SPOT peptide array binding signal intensity,ScHse1,160
same,SPOT peptide array binding signal intensity,ScLsb1,232
same,SPOT peptide array binding signal intensity,ScLsb2,1
same,SPOT peptide array binding signal intensity,ScLsb3,303
same,SPOT peptide array binding signal intensity,ScLsb4,208
same,SPOT peptide array binding signal intensity,ScMyo3,47.5
same,SPOT peptide array binding signal intensity,ScMyo5,8.5
same,SPOT peptide array binding signal intensity,ScNbp2,150
same,SPOT peptide array binding signal intensity,ScPex13,222
same,SPOT peptide array binding signal intensity,ScRvs167,53.7
same,SPOT peptide array binding signal intensity,ScSho1,562
same,SPOT peptide array binding signal intensity,ScSla1-D1-D2,266
same,SPOT peptide array binding signal intensity,ScSla1-D3,430
same,SPOT peptide array binding signal intensity,SpAbp1-D1,27
same,SPOT peptide array binding signal intensity,SpBbc1,2.75
same,SPOT peptide array binding signal intensity,SpBzz1-D1,273
same,SPOT peptide array binding signal intensity,SpBzz1-D2,53.8
same,SPOT peptide array binding signal intensity,SpCyk3,3
same,SPOT peptide array binding signal intensity,SpHof1,36
same,SPOT peptide array binding signal intensity,SpHof1-2,31.8
same,SPOT peptide array binding signal intensity,SpHof1-3,41
same,SPOT peptide array binding signal intensity,SpHse1,444
same,SPOT peptide array binding signal intensity,SpLsb1,34.2
same,SPOT peptide array binding signal intensity,SpLsb4,761
same,SPOT peptide array binding signal intensity,SpMyo1,56.2
same,SPOT peptide array binding signal intensity,SpNbp2,116
same,SPOT peptide array binding signal intensity,SpPex13,37
same,SPOT peptide array binding signal intensity,SpRvs167,68.2
same,SPOT peptide array binding signal intensity,SpSla1-D1-D2,≤ 0
same,SPOT peptide array binding signal intensity,SpSla1-D3,200
AAAPKHAPPPVPNET,SPOT peptide array binding signal intensity,AgAbp1,≤ 0
same,SPOT peptide array binding signal intensity,AgBbc1,≤ 0
same,SPOT peptide array binding signal intensity,AgBem1-D1,≤ 0
same,SPOT peptide array binding signal intensity,AgBzz1-D1,96
same,SPOT peptide array binding signal intensity,AgBzz1-D2,≤ 0
same,SPOT peptide array binding signal intensity,AgCyk3,≤ 0
same,SPOT peptide array binding signal intensity,AgFus1,≤ 0
same,SPOT peptide array binding signal intensity,AgHof1,≤ 0
same,SPOT peptide array binding signal intensity,AgHse1,≤ 0
same,SPOT peptide array binding signal intensity,AgLsb1,≤ 0
same,SPOT peptide array binding signal intensity,AgLsb4,≤ 0
same,SPOT peptide array binding signal intensity,AgMyo5,2020
same,SPOT peptide array binding signal intensity,AgNbp2,≤ 0
same,SPOT peptide array binding signal intensity,AgRvs167,≤ 0
same,SPOT peptide array binding signal intensity,AgSho1,≤ 0
same,SPOT peptide array binding signal intensity,AgSla1-D1-D2,≤ 0
same,SPOT peptide array binding signal intensity,AgSla1-D3,11
same,SPOT peptide array binding signal intensity,CaAbp1-D1,≤ 0
same,SPOT peptide array binding signal intensity,CaAbp1-D2,≤ 0
same,SPOT peptide array binding signal intensity,CaBbc1,≤ 0
same,SPOT peptide array binding signal intensity,CaBem1-D1,≤ 0
same,SPOT peptide array binding signal intensity,CaBzz1-D1,1240
same,SPOT peptide array binding signal intensity,CaBzz1-D2,66.8
same,SPOT peptide array binding signal intensity,CaCyk3,≤ 0
same,SPOT peptide array binding signal intensity,CaFus1,≤ 0
same,SPOT peptide array binding signal intensity,CaHof1,≤ 0
same,SPOT peptide array binding signal intensity,CaHse1,≤ 0
same,SPOT peptide array binding signal intensity,CaLsb1,≤ 0
same,SPOT peptide array binding signal intensity,CaLsb4,≤ 0
same,SPOT peptide array binding signal intensity,CaMyo5,795
